Source: PubChem BioAssay AID1347426 (Functional Genomics Laboratory (NCATS/FGL), 2020)
Hit rate of the full screen: of about 31,000 sequences, about 1,400 (4.5%) were called active.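 The calls were made as follows: active = median seed-adjusted z-score above 1 or below -1; inactive = the rest.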 The sample as a whole holds a higher share of actives than the screen did.

assay: Novel Modifiers of Survival Motor Neuron (SMN) Protein: Gene Identification via Genome-wide siRNA Screen; conditions: HEK293T SMN2-luciferase reporter, siRNA knockdown, 72 h; actives lie on both sides;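 also: luminescence tracks full-length SMN protein made from the SMN2 reporter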
How it was run: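 Luciferase signal, proportional to full-length SMN made from an SMN2 cDNA reporter in stable HEK293T cells, was read 72 h after siRNA reverse transfection. Values were expressed as MAD scores after non-targeting-control normalization and log10 conversion; seed analysis flagged off-targets.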

Sequence	median seed-adjusted z-score
CGUGCUUUGAGUACCCGAATT against TAT	0.257 (inactive)
CCCUCAGACUGUACGCAGATT against PGM5	-0.0543 (inactive)
GAAUCGGCGAUGUACUAGATT against NT5C3	-0.456 (inactive)
AGGUCUUUCCCAACGAGGATT against UBE2S	0.348 (inactive)
CCUCCGGAGAGAAAAAUGATT against NXF2	-0.0513 (inactive)
GUACUUCAGUGGAGUGAAATT against CDKL1	-0.28 (inactive)
GAAAGGAUCAGUGUCGAUATT against OCRL	-0.545 (inactive)
AGUUACUACCUUAUCCUCATT against POU2F2	0.163 (inactive)
CAGUCAAUGUUGUUCAGUUTT against GARS	0.138 (inactive)
GAACCUCUCUGAAACUGCUTT against PBLD	-0.0809 (inactive)
GAAUAUGAGUACCUAGAUUTT against SELPLG	0.0378 (inactive)
GGAGUGCCCACAGUCAGAATT against SMUG1	-1.38 (active)
GCGUGUUCCCAAUAGUGUATT against OGT	0.411 (inactive)
GCAAUAGUCAGGAGCGAUATT against PPP1R10	1.41 (active)
CGUGGAAGAUUUUCACAGATT against ZNF174	0.035 (inactive)
CCAUUGUAGUCUCUCCUCUTT against RECQL5	0 (inactive)
GGUUUGAUGUAGGCCCAAUTT against MTFMT	-0.0119 (inactive)
GGAAGAAUAUGUUUAGAUATT against UBE2N	0.995 (inactive)
AGUUCAUCGAUGACAUGGATT against COL6A2	0.0119 (inactive)
GGGCAGUUGAUGAACGAAUTT against COG2	0.791 (inactive)
GGCUGCACAUAUACCUUAATT against RRN3	0.0382 (inactive)
GACCUCACGUUGUCGAAGATT against GTPBP4	1.01 (active)
GCAAGACCAUCAACAAGAUTT against CHRNE	0.349 (inactive)
GCAGAUCACAUGAAGAGAATT against DHX38	-0.723 (inactive)
CCCUACAUAGGAAACCUGUTT against PKD1L2	-1.17 (active)
CUUAAUUCUUGGUCUAUGATT against SP6	-0.176 (inactive)
GUCUGGAGAUCAUAUUUUUTT against PIM3	-1.01 (active)
GCUCUGAAUUCAGUGUUUATT against HTR3E	-0.717 (inactive)
GCAGUUGGAGAGAUAAUAATT against VRK1	-0.148 (inactive)
GGAGCACAGAGGCUCAGAATT against TNFRSF13B	0.152 (inactive)
